Test results from PubChem BioAssay AID1159580 (chemical genetic matrix, 2015).
“And” between values parts separate entries of the source, which are not always exact repeats. Equal entries are not always repeated. Hit rate of the full screen: of about 5,500 compounds, about 2,000 (36%) were called active. About 18% were inconclusive and are not listed. No stated cut-off is given here; in the data, active means normalized growth mostly below about 0.91 (no sharp cut-off); inconclusive means no clear call, values can overlap the other calls; inactive means mostly above about 0.92. This is one part of the list.

Experiment: chemical genetic growth profiling, strain panel (AID 1159580);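 further: tested at 20 µM; growth read once vehicle control cultures reached saturation at 30 °C; 1 = growth at the plate median or of vehicle wells; lower values mean less growth of the strain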
Conditions: S. cerevisiae deletion strains, growth OD

Measured: normalized growth

NCC(=O)c1ccccc1
inactive: locus YAL013W, strain DEP1, hits give low values 1.02 | locus YAL021C, strain ccr4, hits give low values 1.02 | locus YAL026C, strain drs2, hits give low values 1.01 | locus YAL030W, strain snc1, hits give low values 1 | locus YBL061C, strain skt5, hits give low values 0.995 | locus YBR009C, strain hhf1, hits give low values 0.999 | locus YBR021W, strain FUR4, hits give low values 1.02 | locus YBR023C, strain chs3, hits give low values 1 | locus YBR171W, strain sec66, hits give low values 1 | locus YBR229C, strain ROT2, hits give low values 1.01 | locus YBR231C, strain swc5, hits give low values 0.998 | locus YBR279W, strain paf1, hits give low values 1.01 | locus YCL011C, strain gbp2, hits give low values 1.01 | locus YCL016C, strain dcc1, hits give low values 1 | locus YCL029C, strain bik1, hits give low values 0.998 | locus YCL061C, strain MRC1, hits give low values 0.996 | locus YCL069W, strain vba3, hits give low values 0.997 | locus YCR088W, strain abp1, hits give low values 1 | locus YDL005C, strain med2, hits give low values 0.984 | locus YDL035C, strain GPR1, hits give low values 1.02 | locus YDL040C, strain nat1, hits give low values 1 | locus YDL074C, strain BRE1, hits give low values 1.06 | locus YDL101C, strain DUN1, hits give low values 1.02 | locus YDL134C, strain PPH21, hits give low values 1.02 | locus YDL185W, strain tfp1, hits give low values 0.996 | locus YDL192W, strain arf1, hits give low values 0.997 | locus YDR001C, strain nth1, hits give low values 1.01 | locus YDR069C, strain doa4, hits give low values 1.02 | locus YDR101C, strain arx1, hits give low values 0.983 | locus YDR137W, strain rgp1, hits give low values 1.01 | locus YDR150W, strain NUM1, hits give low values 1.03 | locus YDR159W, strain sac3, hits give low values 0.993 | locus YDR162C, strain NBP2, hits give low values 1.04 | locus YDR195W, strain ref2 0.976 | locus YDR297W, strain sur2, hits give low values 0.989 | locus YDR318W, strain mcm21, hits give low values 0.982 | locus YDR334W, strain swr1, hits give low values 0.999 | locus YDR335W, strain msn5, hits give low values 1.01 | locus YDR388W, hits give low values 0.991 | locus YDR392W, strain spt3, hits give low values 1.02 | locus YDR502C, strain sam2, hits give low values 0.988 | locus YEL003W, strain gim4, hits give low values 1 | locus YEL037C, strain rad23, hits give low values 1 | locus YEL061C, strain CIN8 (second series), hits give low values 1.02 | locus YEL061C, strain CIN8, hits give low values 1.01 | locus YER015W, strain faa2, hits give low values 1 | locus YER016W, strain bim1, hits give low values 0.987 | locus YER110C, hits give low values 0.996 | locus YER111C, strain swi4, hits give low values 0.992 | locus YER155C, strain BEM2 (second series), hits give low values 1 | locus YER155C, strain BEM2, hits give low values 1.01 | locus YER167W, strain BCK2, hits give low values 1.02 | locus YFR010W, strain ubp6, hits give low values 0.999 | locus YGL078C, strain dbp3, hits give low values 0.994 | locus YGL086W, strain mad1, hits give low values 1 | locus YGL167C, strain pmr1, hits give low values 0.997 | locus YGL173C, strain kem1, hits give low values 0.998 | locus YGL227W, strain vid30, hits give low values 1.01 | locus YGL240W, strain doc1, hits give low values 1.02 | locus YGL248W, strain PDE1, hits give low values 1.02 | locus YGL253W, strain hxk2, hits give low values 1.02 | locus YGR078C, strain PAC10, hits give low values 1.02 | locus YGR135W, strain pre9, hits give low values 0.994 | locus YGR229C, strain SMI1, hits give low values 1.03 | locus YGR252W, strain gcn5, hits give low values 0.964 | locus YHR013C, strain ard1, hits give low values 0.979 | locus YHR027C, strain rpn1, hits give low values 1.02 | locus YHR030C, strain SLT2, hits give low values 1.01 and 1.02 | locus YHR079C, strain IRE1 (second series), hits give low values 0.996 | locus YHR079C, strain IRE1, hits give low values 1.03 | locus YHR094C, strain hxt1, hits give low values 0.988 | locus YHR129C, strain ARP1, hits give low values 1.01 | locus YHR142W, strain chs7, hits give low values 1.01 | locus YHR200W, strain rpn10, hits give low values 0.988 | locus YIL066C, strain RNR3, hits give low values 1.02 | locus YIL073C, strain SPO22, hits give low values 0.951 | locus YIL125W, strain kgd1, hits give low values 1 | locus YIR030C, strain dcg1, hits give low values 0.992 | locus YJL092W, strain hpr5, hits give low values 1 | locus YJL095W, strain BCK1 (second series), hits give low values 0.999 | locus YJL095W, strain BCK1, hits give low values 1.05 and 1.03 | locus YJL115W, strain asf1, hits give low values 1 | locus YJL129C, strain trk1, hits give low values 1 | locus YJL134W, strain LCB3, hits give low values 1.01 | locus YJL154C, strain vps35, hits give low values 1 | locus YJL164C, strain tpk1, hits give low values 0.996 | locus YJL166W, strain qcr8, hits give low values 1.02 | locus YJL168C, strain set2, hits give low values 0.994 | locus YJL187C, strain SWE1 (second series), hits give low values 1.02 | locus YJR043C, strain POL32, hits give low values 1 | locus YJR066W, strain TOR1, hits give low values 0.997
